Legend:
Test in all cases: DAPPL (digital affinity profiling via proximity ligation, sequencing); 10 mM Tris-HCl pH 7.5, 50 mM NaCl, 1 mM DTT, 4% glycerol, room temperature, 30 min; GST-TFs on glutathione beads, 16-mer random dsDNA library, 0.1% formaldehyde crosslink after washing; high values mean tight binding
[1] = target: T1, FEV (Homo sapiens, UniProt Q99581 1-238); details: protein: recombinant; tags: N-terminal GST; dsDNA, one strand shown
T1 sequence: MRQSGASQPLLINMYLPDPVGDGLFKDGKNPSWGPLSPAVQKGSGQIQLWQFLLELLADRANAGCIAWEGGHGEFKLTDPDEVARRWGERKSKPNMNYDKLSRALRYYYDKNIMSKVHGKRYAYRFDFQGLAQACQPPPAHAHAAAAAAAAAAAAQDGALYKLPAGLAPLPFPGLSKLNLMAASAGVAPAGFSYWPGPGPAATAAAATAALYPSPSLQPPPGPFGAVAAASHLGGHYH
Method in brief: (§1)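 Beads coated with glutathione captured GST-fused human transcription factors that had been expressed in yeast, and the factors were then given DNA barcodes and pooled with a tag-only sample. The pools were incubated with 200 nmole of a random double-stranded 16-mer DNA library in Tris/NaCl/DTT/glycerol buffer for 30 min at room temperature, washed, crosslinked with 0.1% formaldehyde and proximity-ligated with BsaI/T4 ligase at 37 °C for 1 h. PCR amplification and Illumina NextSeq500 sequencing came last. Binding signal is each hexamer's read frequency for a factor divided by its frequency for the tag-only sample.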

[2] = target: ETV5 (Homo sapiens, UniProt P41161 1-510); details: protein: recombinant; tags: N-terminal GST; dsDNA, one strand shown
Method in brief: as §1

[3] = target: HSF1 (Homo sapiens, UniProt Q00613 1-529); details: protein: recombinant; tags: N-terminal GST; chain copies: 3; dsDNA, one strand shown
Method in brief: as §1

[4] = target: T2, SPIC (Homo sapiens, UniProt Q8N5J4 1-248); details: protein: recombinant; tags: N-terminal GST; dsDNA, one strand shown
T2 sequence: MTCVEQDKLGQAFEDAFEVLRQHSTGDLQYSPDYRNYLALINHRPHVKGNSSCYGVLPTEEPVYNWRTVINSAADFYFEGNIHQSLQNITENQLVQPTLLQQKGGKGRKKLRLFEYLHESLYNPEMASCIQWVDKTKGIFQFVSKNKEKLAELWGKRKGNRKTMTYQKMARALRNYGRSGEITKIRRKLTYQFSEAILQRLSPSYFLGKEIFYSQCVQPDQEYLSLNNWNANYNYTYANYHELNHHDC
Method in brief: as §1

[5] = target: ELF4 (Homo sapiens, UniProt Q99607 1-663); details: protein: recombinant; tags: N-terminal GST; dsDNA, one strand shown
Method in brief: as §1

[6] = target: T3, ELK4 (Homo sapiens, UniProt P28324-2 1-405); details: protein: recombinant; tags: N-terminal GST; dsDNA, one strand shown
T3 sequence: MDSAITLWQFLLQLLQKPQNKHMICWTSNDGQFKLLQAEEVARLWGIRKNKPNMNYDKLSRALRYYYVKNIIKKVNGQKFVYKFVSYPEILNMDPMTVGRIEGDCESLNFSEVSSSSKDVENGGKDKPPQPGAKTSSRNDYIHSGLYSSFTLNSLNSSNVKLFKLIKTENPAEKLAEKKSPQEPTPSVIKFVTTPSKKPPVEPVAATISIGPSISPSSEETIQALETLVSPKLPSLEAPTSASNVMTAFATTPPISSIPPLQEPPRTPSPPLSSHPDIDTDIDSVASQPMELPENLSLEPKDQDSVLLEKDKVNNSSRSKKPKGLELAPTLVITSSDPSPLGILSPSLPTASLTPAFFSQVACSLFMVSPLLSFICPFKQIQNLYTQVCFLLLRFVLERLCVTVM
Method in brief: as §1

[7] = target: T4, ETV2 (Homo sapiens, UniProt O00321 1-342); details: protein: recombinant; tags: N-terminal GST; dsDNA, one strand shown
T4 sequence: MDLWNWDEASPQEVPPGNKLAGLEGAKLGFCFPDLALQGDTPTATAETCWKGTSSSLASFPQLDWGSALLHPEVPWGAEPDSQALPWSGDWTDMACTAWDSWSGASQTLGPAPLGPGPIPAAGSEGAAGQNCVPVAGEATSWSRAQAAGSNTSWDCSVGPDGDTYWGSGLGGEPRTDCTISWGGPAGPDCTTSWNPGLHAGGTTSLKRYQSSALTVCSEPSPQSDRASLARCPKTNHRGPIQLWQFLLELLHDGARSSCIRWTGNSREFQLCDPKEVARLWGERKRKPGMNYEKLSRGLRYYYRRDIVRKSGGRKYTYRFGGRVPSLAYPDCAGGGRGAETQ
Method in brief: as §1

[8] = target: T5, ELF3 (Homo sapiens, UniProt P78545 1-371); details: protein: recombinant; tags: N-terminal GST; dsDNA, one strand shown
T5 sequence: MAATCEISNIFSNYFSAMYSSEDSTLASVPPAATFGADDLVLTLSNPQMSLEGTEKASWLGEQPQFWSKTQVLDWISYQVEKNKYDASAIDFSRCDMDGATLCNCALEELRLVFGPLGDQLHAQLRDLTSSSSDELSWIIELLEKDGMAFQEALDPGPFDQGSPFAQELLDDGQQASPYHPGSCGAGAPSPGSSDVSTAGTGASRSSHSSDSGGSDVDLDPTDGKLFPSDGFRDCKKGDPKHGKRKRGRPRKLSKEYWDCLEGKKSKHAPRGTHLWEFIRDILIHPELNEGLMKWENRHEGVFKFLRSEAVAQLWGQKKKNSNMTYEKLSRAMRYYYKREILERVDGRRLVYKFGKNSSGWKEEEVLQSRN
Method in brief: as §1

[9] = target: CRX (Homo sapiens, UniProt O43186 1-299); details: protein: recombinant; tags: N-terminal GST; dsDNA, one strand shown
Method in brief: as §1

[10] = target: ETV1 (Homo sapiens, UniProt P50549 1-477); details: protein: recombinant; tags: N-terminal GST; dsDNA, one strand shown
Method in brief: as §1

[11] = target: T6, ERF (Homo sapiens, UniProt P50548 1-548); details: protein: recombinant; tags: N-terminal GST; dsDNA, one strand shown
T6 sequence: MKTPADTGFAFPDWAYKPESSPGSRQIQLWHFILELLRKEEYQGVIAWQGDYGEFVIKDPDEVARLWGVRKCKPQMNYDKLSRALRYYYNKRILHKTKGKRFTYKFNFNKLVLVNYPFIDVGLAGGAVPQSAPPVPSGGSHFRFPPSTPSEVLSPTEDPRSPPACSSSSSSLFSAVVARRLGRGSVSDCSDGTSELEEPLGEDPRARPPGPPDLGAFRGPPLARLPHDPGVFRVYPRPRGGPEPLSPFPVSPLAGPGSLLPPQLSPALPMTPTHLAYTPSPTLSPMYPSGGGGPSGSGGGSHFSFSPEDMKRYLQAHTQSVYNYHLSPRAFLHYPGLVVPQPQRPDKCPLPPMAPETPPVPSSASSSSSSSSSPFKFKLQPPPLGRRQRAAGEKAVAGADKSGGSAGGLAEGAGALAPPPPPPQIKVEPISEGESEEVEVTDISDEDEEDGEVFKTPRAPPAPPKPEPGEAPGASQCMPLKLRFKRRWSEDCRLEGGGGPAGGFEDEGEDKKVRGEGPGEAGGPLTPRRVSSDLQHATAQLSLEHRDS
Method in brief: as §1

[12] = target: T7, ETV3L (Homo sapiens, UniProt Q6ZN32 1-361); details: protein: recombinant; tags: N-terminal GST; dsDNA, one strand shown
T7 sequence: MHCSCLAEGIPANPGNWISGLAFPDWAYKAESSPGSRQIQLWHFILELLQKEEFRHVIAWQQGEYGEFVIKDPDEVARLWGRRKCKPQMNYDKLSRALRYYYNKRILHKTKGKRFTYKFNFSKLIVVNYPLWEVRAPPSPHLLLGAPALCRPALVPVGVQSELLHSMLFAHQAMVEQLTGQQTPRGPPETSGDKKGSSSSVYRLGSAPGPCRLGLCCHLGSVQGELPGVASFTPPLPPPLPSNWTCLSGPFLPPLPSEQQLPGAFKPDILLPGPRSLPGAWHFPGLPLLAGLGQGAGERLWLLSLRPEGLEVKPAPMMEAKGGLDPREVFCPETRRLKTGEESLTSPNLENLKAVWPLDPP
Method in brief: as §1

[13] = target: T8, ETS2 (Homo sapiens, UniProt P15036 1-469); details: protein: recombinant; tags: N-terminal GST; dsDNA, one strand shown
T8 sequence: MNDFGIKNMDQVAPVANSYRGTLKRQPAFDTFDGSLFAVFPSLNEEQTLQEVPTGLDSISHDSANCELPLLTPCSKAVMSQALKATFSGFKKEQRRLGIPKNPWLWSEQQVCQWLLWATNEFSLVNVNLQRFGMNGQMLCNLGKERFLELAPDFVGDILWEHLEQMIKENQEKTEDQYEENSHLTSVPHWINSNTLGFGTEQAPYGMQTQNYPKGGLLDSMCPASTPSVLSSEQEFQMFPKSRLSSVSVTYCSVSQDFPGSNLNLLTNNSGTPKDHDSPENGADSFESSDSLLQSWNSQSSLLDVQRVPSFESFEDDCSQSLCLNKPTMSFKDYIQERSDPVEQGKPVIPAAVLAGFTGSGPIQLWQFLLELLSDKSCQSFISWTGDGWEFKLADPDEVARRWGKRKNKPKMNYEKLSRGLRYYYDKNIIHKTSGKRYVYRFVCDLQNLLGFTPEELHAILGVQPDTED
Method in brief: as §1

[14] = target: T9, SPDEF (Homo sapiens, UniProt O95238 1-335); details: protein: recombinant; tags: N-terminal GST; dsDNA, one strand shown
T9 sequence: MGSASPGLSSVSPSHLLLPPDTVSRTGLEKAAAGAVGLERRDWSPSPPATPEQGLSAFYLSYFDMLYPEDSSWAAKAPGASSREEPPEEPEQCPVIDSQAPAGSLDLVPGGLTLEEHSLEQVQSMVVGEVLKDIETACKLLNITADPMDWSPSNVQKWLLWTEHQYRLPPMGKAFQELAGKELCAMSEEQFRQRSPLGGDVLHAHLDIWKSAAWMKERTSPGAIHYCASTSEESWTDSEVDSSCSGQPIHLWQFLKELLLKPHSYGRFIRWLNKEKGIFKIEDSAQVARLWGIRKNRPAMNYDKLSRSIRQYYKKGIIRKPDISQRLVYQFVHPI
Method in brief: as §1

[15] = target: T10, ETV7 (Homo sapiens, UniProt Q9Y603 1-341); details: protein: recombinant; tags: N-terminal GST; dsDNA, one strand shown
T10 sequence: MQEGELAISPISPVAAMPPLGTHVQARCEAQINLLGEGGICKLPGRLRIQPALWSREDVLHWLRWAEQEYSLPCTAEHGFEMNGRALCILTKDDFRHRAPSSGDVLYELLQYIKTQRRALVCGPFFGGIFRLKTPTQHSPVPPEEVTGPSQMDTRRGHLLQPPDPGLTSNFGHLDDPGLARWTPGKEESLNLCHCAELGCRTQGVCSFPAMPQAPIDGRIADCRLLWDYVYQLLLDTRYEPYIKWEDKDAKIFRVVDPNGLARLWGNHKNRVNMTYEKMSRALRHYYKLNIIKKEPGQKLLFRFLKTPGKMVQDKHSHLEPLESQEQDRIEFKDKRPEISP
Method in brief: as §1

[16] = target: T11, ELF5 (Homo sapiens, UniProt Q9UKW6-2 1-255); details: protein: recombinant; tags: N-terminal GST; dsDNA, one strand shown
T11 sequence: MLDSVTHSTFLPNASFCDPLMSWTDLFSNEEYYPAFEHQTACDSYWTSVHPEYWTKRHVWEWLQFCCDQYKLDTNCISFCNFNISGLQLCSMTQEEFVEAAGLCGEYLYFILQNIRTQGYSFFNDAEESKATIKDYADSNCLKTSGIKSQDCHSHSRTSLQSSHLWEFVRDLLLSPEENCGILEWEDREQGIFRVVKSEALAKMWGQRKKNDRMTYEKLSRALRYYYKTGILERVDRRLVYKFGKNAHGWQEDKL
Method in brief: as §1

[17] = target: T12, ETV3 (Homo sapiens, UniProt P41162-2 1-143); details: protein: recombinant; tags: N-terminal GST; dsDNA, one strand shown
T12 sequence: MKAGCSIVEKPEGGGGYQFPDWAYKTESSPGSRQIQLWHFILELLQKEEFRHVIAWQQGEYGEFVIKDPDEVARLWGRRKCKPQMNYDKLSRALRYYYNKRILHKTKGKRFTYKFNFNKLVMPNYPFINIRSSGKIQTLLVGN
Method in brief: as §1

[18] = target: ETV6 (Homo sapiens, UniProt P41212 1-452); details: protein: recombinant; tags: N-terminal GST; dsDNA, one strand shown
Method in brief: as §1

Sequence of ETV6 (P41212 whole entry): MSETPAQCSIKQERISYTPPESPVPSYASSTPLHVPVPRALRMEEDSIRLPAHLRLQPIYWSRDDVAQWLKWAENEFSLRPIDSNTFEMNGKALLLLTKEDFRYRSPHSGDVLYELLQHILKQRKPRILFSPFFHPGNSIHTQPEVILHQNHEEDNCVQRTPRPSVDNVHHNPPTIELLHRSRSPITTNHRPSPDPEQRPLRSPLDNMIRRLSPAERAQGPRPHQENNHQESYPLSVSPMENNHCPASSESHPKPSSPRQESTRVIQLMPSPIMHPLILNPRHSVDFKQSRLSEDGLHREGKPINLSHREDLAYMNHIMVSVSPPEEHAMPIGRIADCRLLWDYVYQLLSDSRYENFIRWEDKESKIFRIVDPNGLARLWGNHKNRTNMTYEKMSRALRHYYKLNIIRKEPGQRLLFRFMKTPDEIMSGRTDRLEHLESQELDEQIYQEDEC
Sequence of ETV1 (P50549 whole entry): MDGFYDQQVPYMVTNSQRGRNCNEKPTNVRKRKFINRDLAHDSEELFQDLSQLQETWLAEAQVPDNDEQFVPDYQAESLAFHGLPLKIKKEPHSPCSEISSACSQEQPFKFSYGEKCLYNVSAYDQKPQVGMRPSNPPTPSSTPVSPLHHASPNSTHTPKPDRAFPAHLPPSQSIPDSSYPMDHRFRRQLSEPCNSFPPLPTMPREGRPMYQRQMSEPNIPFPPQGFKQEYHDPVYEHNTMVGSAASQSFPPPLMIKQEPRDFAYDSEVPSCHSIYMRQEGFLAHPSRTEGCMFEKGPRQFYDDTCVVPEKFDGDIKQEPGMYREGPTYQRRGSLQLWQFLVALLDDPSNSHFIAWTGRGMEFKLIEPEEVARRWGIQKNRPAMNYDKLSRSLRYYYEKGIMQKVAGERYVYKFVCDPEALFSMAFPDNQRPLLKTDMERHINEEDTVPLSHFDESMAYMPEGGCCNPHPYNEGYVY
Sequence of CRX (O43186 whole entry): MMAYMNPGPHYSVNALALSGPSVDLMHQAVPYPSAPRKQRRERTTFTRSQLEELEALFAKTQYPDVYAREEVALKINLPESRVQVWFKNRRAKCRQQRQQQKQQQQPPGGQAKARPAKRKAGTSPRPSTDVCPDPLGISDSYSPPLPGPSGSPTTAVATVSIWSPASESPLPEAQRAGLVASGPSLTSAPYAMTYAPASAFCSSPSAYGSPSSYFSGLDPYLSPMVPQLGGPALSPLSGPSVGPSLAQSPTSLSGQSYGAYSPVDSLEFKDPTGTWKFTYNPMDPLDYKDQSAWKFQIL
Sequence of ETV5 (P41161 whole entry): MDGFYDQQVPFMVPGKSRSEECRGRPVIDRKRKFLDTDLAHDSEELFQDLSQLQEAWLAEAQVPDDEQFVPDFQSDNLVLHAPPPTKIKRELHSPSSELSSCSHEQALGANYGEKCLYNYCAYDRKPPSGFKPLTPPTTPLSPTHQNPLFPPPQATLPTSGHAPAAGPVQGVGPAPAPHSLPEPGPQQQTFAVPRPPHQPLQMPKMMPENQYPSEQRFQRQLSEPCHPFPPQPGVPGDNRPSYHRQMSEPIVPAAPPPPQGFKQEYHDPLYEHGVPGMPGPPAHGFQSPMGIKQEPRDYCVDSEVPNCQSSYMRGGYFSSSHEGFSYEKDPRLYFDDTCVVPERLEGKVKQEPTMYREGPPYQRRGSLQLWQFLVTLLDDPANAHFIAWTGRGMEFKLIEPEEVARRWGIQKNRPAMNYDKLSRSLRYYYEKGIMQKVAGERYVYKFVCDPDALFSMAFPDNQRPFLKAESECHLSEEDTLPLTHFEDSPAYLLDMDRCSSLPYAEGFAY
Sequence of HSF1 (Q00613 whole entry): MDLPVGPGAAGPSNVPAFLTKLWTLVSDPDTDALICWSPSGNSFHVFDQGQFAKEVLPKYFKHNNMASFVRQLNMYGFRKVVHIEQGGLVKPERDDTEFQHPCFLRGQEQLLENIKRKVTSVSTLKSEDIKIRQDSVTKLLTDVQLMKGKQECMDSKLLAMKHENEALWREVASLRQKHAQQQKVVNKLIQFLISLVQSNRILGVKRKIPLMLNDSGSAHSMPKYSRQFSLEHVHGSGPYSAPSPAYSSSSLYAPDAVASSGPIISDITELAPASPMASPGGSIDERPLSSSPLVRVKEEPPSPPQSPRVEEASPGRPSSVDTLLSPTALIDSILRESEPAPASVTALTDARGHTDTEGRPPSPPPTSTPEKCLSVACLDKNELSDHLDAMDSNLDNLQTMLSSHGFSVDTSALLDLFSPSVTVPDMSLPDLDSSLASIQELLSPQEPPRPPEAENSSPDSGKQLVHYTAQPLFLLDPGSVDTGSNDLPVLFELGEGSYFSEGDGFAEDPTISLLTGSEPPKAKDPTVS
Sequence of ELF4 (Q99607 whole entry): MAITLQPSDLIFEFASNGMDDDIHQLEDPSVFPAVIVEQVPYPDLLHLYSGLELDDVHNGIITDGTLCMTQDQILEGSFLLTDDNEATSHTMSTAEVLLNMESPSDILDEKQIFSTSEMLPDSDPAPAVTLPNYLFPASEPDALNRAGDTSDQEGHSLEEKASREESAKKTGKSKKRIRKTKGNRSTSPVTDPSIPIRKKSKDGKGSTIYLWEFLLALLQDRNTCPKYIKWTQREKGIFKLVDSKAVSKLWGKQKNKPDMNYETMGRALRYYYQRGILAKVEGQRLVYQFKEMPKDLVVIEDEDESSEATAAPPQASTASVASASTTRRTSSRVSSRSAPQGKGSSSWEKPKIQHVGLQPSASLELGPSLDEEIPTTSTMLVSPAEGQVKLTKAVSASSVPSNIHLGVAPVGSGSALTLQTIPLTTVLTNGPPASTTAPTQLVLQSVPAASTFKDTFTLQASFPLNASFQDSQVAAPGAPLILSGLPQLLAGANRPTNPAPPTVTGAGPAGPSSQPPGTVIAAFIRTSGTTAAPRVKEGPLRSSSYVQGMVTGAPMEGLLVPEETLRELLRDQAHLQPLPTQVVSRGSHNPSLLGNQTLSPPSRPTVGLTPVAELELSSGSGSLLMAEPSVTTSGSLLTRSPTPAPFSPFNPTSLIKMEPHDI

In the case of GATATT, the binding signal [1] is reported as 1.04 fold enrichment (6-mer frequency, TF over GST control), the binding signal [2] is reported as 1.14 fold enrichment (6-mer frequency, TF over GST control) and the binding signal [3] is reported as 1.18 fold enrichment (6-mer frequency, TF over GST control). For the same sequence, the binding signal [4] was 1.12 fold enrichment (6-mer frequency, TF over GST control), the binding signal [5] was 1.12 fold enrichment (6-mer frequency, TF over GST control) and the binding signal [6] was 1.15 fold enrichment (6-mer frequency, TF over GST control). For the same sequence, the binding signal [7] was 1.24 fold enrichment (6-mer frequency, TF over GST control), the binding signal [8] was 1.07 fold enrichment (6-mer frequency, TF over GST control) and the binding signal [9] was 1.31 fold enrichment (6-mer frequency, TF over GST control). For the same sequence, the binding signal [10] was 1.1 fold enrichment (6-mer frequency, TF over GST control), the binding signal [11] was 1.05 fold enrichment (6-mer frequency, TF over GST control) and the binding signal [12] was 1.12 fold enrichment (6-mer frequency, TF over GST control). The binding signal [13] was 1.13 fold enrichment (6-mer frequency, TF over GST control), the binding signal [14] was 1.26 fold enrichment (6-mer frequency, TF over GST control) and the binding signal [15] was 1.14 fold enrichment (6-mer frequency, TF over GST control). The binding signal [16] was 1.25 fold enrichment (6-mer frequency, TF over GST control), the binding signal [17] was 1.14 fold enrichment (6-mer frequency, TF over GST control) and the binding signal [18] was 1.17 fold enrichment (6-mer frequency, TF over GST control).

— article PMC7862700, “An all-to-all approach to the identification of sequence-specific readers for epigenetic DNA modifications on cytosine”
